Experimental data taken from the supplement of paper PMC11732987, “Enantioselective OTUD7B fragment discovery through chemoproteomics screening and high-throughput optimisation” (Communications Chemistry, 2025).

Tests used:
Assay in all cases: log2 ratio of Biotin-Ahx-Ub-VS probe labelling (fragment/DMSO); higher = less target engagement (more negative = stronger competition), active = hit call of the paper (q ≤ 0.05, log2 ratio ≤ -1)
Conditions in all cases: compound concentration: 200 uM; treatment time: 3 h
[1] = biological target: T1, USP42 (UniProt Q9H9J4)
T1 sequence (whole entry): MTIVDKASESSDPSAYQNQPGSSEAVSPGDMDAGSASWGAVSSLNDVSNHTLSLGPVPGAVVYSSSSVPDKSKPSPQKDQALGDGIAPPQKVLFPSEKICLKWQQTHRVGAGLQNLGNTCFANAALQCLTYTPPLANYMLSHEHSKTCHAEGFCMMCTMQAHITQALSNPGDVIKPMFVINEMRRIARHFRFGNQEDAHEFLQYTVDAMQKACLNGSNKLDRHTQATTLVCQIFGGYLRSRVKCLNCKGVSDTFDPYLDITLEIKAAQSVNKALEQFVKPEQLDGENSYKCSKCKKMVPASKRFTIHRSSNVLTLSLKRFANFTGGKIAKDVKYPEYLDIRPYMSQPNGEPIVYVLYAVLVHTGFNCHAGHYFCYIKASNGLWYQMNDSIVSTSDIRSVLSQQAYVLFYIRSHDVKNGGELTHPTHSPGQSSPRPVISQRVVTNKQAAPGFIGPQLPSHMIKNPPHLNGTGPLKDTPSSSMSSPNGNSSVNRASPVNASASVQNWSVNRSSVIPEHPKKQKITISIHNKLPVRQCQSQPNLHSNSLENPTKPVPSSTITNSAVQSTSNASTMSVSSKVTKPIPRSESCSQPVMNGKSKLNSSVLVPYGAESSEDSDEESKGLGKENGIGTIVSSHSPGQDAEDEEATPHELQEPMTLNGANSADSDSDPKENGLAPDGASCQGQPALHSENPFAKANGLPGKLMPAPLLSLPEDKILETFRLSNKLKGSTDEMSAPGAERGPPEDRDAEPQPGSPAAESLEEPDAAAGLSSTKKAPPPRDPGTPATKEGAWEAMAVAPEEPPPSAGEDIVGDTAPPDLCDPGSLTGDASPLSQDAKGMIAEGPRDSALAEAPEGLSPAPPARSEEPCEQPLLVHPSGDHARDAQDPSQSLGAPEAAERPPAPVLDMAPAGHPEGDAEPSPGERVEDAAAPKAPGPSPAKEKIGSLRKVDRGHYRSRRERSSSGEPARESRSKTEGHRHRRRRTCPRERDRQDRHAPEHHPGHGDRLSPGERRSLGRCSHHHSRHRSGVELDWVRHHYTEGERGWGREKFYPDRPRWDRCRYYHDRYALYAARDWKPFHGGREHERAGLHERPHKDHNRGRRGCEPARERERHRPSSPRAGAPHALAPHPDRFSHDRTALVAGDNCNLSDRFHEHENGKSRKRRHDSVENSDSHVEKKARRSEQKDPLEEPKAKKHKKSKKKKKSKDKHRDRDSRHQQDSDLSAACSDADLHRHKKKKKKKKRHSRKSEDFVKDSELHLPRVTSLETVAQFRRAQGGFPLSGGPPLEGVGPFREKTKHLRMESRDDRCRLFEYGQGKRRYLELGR
In short: (§1)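 In triplicate, 495 µg of HEK293T lysate per sample was incubated with fragment at 200 µM or vehicle for 3 h. Biotin-Ahx-Ub-VS was then added to 0.5 µM final for 1 h, and labelled DUBs were captured with NeutrAvidin, digested with LysC and trypsin, and measured by diaPASEF LC-MS/MS. Data are average log2 fragment/vehicle ratios by unpaired t-test from global-median-normalised Spectronaut label-free quantities, restricted to proteins with ≥2 unique peptides.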

[2] = biological target: USP46 (UniProt P62068)
In short: as §1

[3] = biological target: T2, USP47 (UniProt Q96K76)
T2 sequence (whole entry): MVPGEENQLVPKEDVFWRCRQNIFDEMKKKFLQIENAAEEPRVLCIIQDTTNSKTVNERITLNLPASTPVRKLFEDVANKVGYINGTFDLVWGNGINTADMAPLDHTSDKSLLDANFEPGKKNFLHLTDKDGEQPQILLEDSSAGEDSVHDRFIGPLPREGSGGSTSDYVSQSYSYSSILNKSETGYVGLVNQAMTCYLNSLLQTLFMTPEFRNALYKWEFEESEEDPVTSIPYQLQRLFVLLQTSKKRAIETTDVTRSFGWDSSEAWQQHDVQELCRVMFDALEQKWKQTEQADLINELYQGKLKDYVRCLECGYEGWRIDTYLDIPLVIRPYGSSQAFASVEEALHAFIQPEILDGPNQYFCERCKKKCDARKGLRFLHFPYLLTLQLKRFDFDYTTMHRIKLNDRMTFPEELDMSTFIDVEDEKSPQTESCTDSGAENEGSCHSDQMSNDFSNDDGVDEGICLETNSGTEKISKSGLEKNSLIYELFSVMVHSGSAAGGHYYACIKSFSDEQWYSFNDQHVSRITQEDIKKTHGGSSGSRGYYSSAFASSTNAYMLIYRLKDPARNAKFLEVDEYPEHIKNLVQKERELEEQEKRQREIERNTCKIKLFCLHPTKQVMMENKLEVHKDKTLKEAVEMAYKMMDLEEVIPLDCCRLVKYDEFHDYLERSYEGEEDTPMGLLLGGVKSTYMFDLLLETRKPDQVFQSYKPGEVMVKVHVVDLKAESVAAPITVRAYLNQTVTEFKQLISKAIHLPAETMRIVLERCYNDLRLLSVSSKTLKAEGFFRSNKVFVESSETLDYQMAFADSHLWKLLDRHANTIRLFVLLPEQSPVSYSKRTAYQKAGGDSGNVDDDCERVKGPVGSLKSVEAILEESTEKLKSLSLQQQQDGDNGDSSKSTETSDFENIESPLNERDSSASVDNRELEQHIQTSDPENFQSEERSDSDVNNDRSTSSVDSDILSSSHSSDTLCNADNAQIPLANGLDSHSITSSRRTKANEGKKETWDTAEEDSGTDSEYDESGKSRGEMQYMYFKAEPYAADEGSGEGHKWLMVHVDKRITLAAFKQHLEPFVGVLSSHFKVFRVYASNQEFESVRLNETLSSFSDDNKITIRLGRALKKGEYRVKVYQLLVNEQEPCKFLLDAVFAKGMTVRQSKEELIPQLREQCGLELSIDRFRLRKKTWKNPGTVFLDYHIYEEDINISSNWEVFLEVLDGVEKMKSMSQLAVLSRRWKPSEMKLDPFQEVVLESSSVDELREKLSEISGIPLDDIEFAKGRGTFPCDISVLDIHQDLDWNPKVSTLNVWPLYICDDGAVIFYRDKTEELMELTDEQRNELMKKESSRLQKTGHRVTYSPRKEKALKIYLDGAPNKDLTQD
In short: as §1

[4] = biological target: T3, USP48 (UniProt Q86UV5)
T3 sequence (whole entry): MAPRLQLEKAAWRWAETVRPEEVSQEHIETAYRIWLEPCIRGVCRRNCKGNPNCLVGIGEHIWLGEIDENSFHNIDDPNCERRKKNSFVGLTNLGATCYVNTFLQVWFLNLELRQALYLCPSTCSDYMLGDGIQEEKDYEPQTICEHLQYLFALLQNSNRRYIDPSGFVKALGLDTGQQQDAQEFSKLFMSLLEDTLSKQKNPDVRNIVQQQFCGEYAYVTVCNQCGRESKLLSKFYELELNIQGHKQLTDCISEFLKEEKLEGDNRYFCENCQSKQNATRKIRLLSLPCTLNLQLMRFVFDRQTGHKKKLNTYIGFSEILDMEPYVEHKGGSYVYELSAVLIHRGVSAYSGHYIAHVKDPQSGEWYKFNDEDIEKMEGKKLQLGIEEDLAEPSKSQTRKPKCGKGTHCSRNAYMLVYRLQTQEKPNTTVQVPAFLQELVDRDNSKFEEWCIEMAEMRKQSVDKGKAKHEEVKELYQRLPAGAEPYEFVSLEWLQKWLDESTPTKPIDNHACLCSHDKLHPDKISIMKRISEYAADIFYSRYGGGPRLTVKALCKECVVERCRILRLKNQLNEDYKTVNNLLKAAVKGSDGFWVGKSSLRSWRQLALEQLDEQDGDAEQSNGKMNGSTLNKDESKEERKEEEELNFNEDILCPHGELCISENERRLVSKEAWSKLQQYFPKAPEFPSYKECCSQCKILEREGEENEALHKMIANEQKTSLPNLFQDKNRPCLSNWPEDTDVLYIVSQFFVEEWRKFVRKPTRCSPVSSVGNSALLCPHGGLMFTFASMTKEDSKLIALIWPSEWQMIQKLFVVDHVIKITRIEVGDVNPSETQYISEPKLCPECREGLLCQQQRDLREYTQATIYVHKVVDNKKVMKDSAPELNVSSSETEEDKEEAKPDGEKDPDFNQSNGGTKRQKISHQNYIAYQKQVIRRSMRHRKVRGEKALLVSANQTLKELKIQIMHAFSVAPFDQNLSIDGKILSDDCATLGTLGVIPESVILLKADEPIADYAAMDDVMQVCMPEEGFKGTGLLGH
In short: as §1

[5] = biological target: T4, USP5 (UniProt P45974)
T4 sequence (whole entry): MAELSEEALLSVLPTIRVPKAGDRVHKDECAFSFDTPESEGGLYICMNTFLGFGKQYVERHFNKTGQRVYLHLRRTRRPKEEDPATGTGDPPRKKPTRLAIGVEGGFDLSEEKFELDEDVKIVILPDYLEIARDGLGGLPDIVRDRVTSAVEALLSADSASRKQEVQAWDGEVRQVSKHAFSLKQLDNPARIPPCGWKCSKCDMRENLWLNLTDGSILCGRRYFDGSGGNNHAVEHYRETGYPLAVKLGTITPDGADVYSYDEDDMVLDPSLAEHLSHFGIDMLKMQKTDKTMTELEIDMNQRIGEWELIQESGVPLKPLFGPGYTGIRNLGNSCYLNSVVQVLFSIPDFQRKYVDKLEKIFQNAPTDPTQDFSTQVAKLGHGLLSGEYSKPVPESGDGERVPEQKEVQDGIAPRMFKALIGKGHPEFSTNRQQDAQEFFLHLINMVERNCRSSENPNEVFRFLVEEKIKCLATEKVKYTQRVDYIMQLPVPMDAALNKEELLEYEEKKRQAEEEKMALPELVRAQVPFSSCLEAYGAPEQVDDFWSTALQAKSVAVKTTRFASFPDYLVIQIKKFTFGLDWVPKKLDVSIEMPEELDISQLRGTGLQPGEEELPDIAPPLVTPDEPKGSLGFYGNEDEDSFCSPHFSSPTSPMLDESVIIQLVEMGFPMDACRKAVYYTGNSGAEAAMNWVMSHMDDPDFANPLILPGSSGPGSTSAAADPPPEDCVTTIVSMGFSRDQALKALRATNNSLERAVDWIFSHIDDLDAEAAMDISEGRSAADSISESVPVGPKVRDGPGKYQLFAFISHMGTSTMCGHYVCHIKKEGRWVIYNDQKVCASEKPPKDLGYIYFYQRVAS
In short: as §1

[6] = biological target: USP54 (UniProt Q70EL1)
In short: as §1

[7] = biological target: USP7 (UniProt Q93009)
In short: as §1

[8] = biological target: T5, USP8 (UniProt P40818)
T5 sequence (whole entry): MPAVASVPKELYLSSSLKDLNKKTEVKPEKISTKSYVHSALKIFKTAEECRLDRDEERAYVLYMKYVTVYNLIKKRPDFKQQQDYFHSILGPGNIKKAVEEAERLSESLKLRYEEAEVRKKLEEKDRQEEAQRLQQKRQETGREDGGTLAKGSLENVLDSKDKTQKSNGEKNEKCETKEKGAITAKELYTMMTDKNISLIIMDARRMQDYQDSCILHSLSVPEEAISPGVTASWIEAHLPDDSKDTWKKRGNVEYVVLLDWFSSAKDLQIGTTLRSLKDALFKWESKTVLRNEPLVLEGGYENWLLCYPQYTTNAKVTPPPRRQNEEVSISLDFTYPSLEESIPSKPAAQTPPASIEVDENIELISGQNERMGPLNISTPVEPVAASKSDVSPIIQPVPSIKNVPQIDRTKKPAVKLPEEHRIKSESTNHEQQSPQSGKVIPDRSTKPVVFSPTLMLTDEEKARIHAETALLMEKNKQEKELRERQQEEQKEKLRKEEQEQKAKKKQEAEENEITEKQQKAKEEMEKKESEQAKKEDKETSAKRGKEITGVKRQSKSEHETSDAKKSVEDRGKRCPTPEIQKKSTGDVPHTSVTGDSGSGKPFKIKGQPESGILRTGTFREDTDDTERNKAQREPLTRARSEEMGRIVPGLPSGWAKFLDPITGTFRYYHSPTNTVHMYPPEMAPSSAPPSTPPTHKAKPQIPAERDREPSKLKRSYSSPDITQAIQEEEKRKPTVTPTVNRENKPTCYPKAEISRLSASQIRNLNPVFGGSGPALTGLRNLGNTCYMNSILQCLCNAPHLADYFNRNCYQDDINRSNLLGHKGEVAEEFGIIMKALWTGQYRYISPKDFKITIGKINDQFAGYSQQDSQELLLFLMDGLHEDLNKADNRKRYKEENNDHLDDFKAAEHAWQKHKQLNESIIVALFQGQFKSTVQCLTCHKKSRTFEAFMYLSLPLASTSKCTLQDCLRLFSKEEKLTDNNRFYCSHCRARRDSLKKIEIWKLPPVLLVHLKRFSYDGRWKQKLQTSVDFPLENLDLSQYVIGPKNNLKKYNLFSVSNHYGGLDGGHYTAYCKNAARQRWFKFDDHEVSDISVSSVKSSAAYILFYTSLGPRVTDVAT
In short: as §1

Measured: log2 ratio of Biotin-Ahx-Ub-VS probe labelling

USP46, sequence (P62068 whole entry): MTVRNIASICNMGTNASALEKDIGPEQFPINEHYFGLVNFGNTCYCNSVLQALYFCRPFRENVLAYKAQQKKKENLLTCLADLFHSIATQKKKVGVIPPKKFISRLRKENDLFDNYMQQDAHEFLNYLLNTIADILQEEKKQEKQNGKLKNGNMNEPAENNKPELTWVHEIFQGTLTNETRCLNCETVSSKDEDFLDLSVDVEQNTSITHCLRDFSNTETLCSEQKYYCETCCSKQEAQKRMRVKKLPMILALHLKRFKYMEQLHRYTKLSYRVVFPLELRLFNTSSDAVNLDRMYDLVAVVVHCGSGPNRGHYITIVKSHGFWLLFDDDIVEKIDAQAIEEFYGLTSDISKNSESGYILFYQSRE
USP7, sequence (Q93009 whole entry, looked up): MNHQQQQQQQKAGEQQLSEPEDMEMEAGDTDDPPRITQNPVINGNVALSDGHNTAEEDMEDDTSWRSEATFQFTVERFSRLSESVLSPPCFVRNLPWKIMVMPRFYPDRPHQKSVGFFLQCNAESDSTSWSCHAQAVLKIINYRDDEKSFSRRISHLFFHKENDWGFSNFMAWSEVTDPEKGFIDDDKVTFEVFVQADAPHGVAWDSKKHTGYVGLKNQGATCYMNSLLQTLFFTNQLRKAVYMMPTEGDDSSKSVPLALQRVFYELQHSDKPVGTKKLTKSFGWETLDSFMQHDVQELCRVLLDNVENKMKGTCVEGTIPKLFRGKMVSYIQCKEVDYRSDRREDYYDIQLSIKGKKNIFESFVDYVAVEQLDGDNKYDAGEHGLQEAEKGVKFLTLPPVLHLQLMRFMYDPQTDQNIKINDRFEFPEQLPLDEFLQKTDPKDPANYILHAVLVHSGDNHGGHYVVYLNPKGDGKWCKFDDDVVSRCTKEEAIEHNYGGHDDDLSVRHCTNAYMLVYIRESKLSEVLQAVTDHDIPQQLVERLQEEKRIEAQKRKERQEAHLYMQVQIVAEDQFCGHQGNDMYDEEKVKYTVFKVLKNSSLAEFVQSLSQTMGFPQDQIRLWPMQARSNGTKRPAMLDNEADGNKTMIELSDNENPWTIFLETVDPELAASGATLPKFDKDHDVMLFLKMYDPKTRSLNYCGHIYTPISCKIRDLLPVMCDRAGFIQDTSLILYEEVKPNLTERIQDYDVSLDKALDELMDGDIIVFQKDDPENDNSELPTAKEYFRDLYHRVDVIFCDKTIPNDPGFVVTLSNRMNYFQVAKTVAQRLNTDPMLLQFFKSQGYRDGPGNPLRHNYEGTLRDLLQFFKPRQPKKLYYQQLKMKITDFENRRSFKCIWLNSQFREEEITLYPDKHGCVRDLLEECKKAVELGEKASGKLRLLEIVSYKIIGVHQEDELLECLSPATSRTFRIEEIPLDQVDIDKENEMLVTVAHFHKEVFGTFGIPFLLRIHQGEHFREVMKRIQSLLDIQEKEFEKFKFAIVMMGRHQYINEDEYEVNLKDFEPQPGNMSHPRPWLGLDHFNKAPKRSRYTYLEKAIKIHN
USP54, sequence (Q70EL1 whole entry): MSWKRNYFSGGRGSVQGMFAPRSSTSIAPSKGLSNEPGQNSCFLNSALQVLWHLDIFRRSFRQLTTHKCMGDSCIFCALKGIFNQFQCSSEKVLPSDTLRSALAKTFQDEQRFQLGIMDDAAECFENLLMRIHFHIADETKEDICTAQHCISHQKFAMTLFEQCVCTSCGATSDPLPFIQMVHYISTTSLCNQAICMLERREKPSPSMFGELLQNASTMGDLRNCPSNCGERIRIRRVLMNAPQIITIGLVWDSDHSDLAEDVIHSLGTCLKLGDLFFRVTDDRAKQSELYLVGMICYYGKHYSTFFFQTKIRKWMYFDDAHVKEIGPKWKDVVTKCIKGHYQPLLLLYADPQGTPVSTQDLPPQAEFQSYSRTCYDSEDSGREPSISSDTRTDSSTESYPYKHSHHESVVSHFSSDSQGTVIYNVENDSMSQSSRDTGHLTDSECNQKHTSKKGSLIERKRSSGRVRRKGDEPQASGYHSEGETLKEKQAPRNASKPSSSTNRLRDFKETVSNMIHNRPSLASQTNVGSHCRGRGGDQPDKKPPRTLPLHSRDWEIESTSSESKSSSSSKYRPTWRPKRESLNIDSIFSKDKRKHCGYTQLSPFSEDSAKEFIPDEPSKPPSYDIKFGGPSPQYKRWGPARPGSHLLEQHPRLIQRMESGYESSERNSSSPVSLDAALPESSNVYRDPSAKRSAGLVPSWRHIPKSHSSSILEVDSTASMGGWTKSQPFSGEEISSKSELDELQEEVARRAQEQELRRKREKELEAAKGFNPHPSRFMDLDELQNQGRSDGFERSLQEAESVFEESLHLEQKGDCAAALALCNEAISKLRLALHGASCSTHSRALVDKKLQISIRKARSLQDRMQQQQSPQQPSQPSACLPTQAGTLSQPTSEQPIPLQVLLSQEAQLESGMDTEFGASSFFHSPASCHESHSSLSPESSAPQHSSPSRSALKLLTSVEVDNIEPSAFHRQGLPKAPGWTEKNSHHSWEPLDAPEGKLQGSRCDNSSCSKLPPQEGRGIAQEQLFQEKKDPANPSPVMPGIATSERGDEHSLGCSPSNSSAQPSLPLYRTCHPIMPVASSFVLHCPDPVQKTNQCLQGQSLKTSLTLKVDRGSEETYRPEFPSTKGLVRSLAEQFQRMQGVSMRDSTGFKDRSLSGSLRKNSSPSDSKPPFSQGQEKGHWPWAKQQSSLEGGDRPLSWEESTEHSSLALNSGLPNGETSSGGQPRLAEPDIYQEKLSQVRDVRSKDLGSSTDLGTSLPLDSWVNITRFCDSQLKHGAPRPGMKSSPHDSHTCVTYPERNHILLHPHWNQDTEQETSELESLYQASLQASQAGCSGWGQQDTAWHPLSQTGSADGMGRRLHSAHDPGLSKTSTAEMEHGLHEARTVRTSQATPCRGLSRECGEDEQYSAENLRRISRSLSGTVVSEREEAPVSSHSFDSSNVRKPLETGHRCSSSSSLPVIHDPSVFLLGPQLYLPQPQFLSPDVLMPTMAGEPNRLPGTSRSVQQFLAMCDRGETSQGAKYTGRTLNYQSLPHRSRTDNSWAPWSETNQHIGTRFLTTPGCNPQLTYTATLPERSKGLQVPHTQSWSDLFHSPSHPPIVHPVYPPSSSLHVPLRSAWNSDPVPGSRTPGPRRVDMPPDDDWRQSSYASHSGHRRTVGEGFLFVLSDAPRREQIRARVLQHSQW

CNC(=O)C1(NC(=O)CCl)CCCCC1
inactive: [1] -0.202 | [2] 0.0346 | [3] 0.28 | [4] -0.00183 | [5] 0.148 | [6] 0.521 | [7] -0.0838 | [8] -0.173
